TDP1 cell noCPT – qHTS for Inhibitors of human tyrosyl-DNA phosphodiesterase 1 (TDP1): qHTS in cells in absence of CPT; DT40 Tdp1-/- hTDP1 cells, no CPT, ATP luminescence, 48 h; Potency, µM (highest dose often 46.2 µM), for the others: at the top dose activity change, negative = growth inhibition, actives largely listed as inhibitors; 15% of 420,000 active; note: potency is the fitted concentration of half-maximal effect; % is set by controls: 0 for no effect and ±100 for the full control effect; nearly all actives have a fitted effect of over 55% in size
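Growth kinetics read by CellTiter-Glo luminescence after ≥48 hr at 37 °C. Cells: DT40 Tdp1-/- stably carrying human TDP1, 400 per well, compound exposure in the absence of CPT (DMSO vehicle).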
TDP1 cell CPT – growth inhibition of DT40 Tdp1-/-;hTDP1 cells with camptothecin (screen for TDP1 inhibitors) | 12% of 420,000 active | chicken DT40 Tdp1-/-;hTDP1 cells + 20 nM CPT, ATP luminescence, 48 h | Potency, µM (highest dose often 46.2 µM), for the others: at the highest dose activity change, negative = growth inhibition, most hits filed as inhibitors; note: potency is the fitted concentration of half-maximal effect; % is set by controls: 0 for no effect and ±100 for the full control effect; nearly all actives have a fitted effect of over 55% in size
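Chicken DT40 Tdp1-/- cells stably complemented with human TDP1 were seeded at 400 cells/well in medium containing 20 nM camptothecin, exposed to pin-transferred compounds, and grown at 37 °C for at least 48 hr. Viability was read as ATP luminescence.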
MCF10A rereplic – induces DNA re-replication in MCF 10a normal breast cells | Potency, µM (doses to about 46.1 µM), for the others: at the top dose activity, positive = re-replication, hits mostly activators | MCF 10A DNA re-replication, Hoechst nuclear intensity, 48 h | 2.9% of 350,000 active | AID 624296; note: potency is the fitted concentration of half-maximal effect; % of control where 0% means no effect; nearly all actives have a fitted effect of over 50% in size
SW480 rerep – inducers of DNA re-replication in SW480 colon cancer cells; SW480 DNA re-replication, Hoechst DNA content imaging, 48 h; Potency, µM (top dose mostly 46.1 µM), for the others: top-dose re-replication activation, hits mostly activators; 1.8% of 340,000 active; AID 624297; note: potency is the fitted concentration of half-maximal effect; % of control where 0% means no effect; nearly all actives have a fitted effect of over 55% in size
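Readout is total intensity of Hoechst-stained nuclei, excited at 405 nm and collected at 500-530 nm. Compound treatment lasted 48 hr at 37 C in 5% CO2 before staining.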
BCR signal inh – chronic active BCR signaling inhibition; ABC-DLBCL IkBa-CBG/CBR reporter, luminescence ratio, 4 h; Potency, µM (series often up to 46.1 µM), for inactives: at the top dose activity change, negative = inhibition, usual class: inhibitors; 0.05% of 340,000 active; AID 493014; active = well fitted inhibition curve with a large enough effect in the signal ratio, with a control signal flat, not every such curve was filed as active; inconclusive = small, poorly fitted or top-dose-only effect, or effect the other way, or a change in a side signal; the % refers to the signal ratio;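 note: potency is the fitted concentration of half-maximal effect; plate controls were basal doxycycline-induced cells for no effect and cells given 10 µM MG132 for full effect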
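Concentration-response series (up to 46 uM) were applied to TMD8 dual-reporter cells for 4 h at 37C with doxycycline. Green/red ratio, after filter-overlap correction, defined %Activity; red signal alone was normalised to basal cells and zero luminescence.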
IL1B secr inh – inhibitors of inflammasome signaling (IL-1 beta secretion). activity change, % at 57.5 µM. THP-1 LPS/ATP IL-1B secretion, AlphaLISA, 16 h; active compounds read low. 4.7% of 360,000 active; in the data active = activity change below about -50%; inconclusive = mostly about -30% to -49%; note: % is set by controls: 0 for no effect and ±100 for the full control effect
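Secreted IL-1B measured by AlphaLISA bead assay after 16 h compound exposure of THP-1 cells; compounds (final up to 57.5 uM) added 1 h before LPS (250 ng/mL) and ATP (1.25 mM) stimulation; lower signal means less secretion.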
* hit, by the source's call; i = inactive; ? = inconclusive; nt = no result given; ! = not confirmed by another sample. Sampled rows, rich in hits. Any-hit rate of the full collection: about 19%. Unless noted, calls come from the whole dose curve; as a rule, active = well fitted curve in the direction sought with a large enough effect; inconclusive = small, poorly fitted or top-dose-only effect, or another doubt; inactive = no such curve, though single readings can be large; an effect the other way counts as inactive or inconclusive.

SMILES | TDP1 cell noCPT | TDP1 cell CPT | MCF10A rereplic | SW480 rerep | BCR signal inh | IL1B secr inh
Cc1cc(/C=C2\Cc3ccccc3C2=O)c(C)n1-c1ccccc1 | 13µM* | ? | 21µM* | ? | -2% | -62*
Cc1cc(-n2c(=O)[nH]c(=O)n(C)c2=O)ccc1Oc1ccc(S(=O)(=O)C(F)(F)F)cc1 | 17µM* | ? | nt | nt | nt | nt
CC(C)CC(=O)N1CCN(S(=O)(=O)c2ccc(C3CCCCC3)cc2)CC1 | 12µM* | 21µM* | 8% | -12% | -4% | 0
Cc1cc(C)nc(Nc2nc(C(N)Cc3ccccc3)cs2)n1 (centres undefined) | 5.2µM* | 5.8µM* | nt | nt | nt | 7
COc1ccc(-n2ncc(C(=O)N3CCN(c4ccccn4)CC3)c2C2CCN(C(=O)OC(C)(C)C)CC2)cc1 | 21µM* | ? | nt | nt | nt | nt
Cc1ccccc1-c1nc(C#N)c(N2CCCCC2)o1 | 7% | 1% | 11% | -1% | ? | ?
COc1ccc(C(=O)Nc2nc(-c3nnn(-c4ccc(F)cc4F)c3C)ns2)cc1 | 13µM* | 15µM* | nt | nt | nt | nt
COc1cc(NC(C)CCCN)c2ncccc2c1 (centres undefined) | 7.2µM*! | ? | 27% | ? | ? | -11
Cc1ccc(S(=O)(=O)N2CCN(C(=O)CN3C(=O)NC4(CCCC4)C3=O)CC2)c(C)c1 | -24% | 1% | ? | -37% | -5% | 4
N=C(N)c1ccc(/C=C/c2ccc(C(=N)N)cc2O)cc1 | ? | 13µM*! | 25% | -2% | 4% | -3
N#Cc1cc2c(nc1SCc1cccnc1)CCCCC2 | -23% | -24% | -1% | -3% | nt | -66*
O=C(Nc1ccc(Cl)cc1)N1CCC(c2nc(-c3ccccc3Cl)no2)CC1 | 18µM* | 23µM* | ? | 10% | 2% | -9
C[C@@H]1CCCCO[C@@H](CN(C)Cc2ccc(Cl)c(Cl)c2)[C@@H](C)CN([C@H](C)CO)C(=O)c2cc(NC(=O)CCC(F)(F)F)ccc2O1 | 10µM* | 8.2µM* | nt | nt | nt | -5
Cc1ccc(S(=O)(=O)N2CC(O)C2)cc1 | -14% | -3% | 0% | -11% | -4% | 10
C(=N\Nc1nc2ccccc2[nH]1)/c1ccc2c(c1)OCO2 | ? | ? | 9% | -1% | ? | ?
CCCCc1ccc(Nc2ncnc3c2cnn3-c2ccc(C)cc2)cc1 | -7% | -14% | nt | nt | -1% | nt
COc1ccc2c(c1)C=C(CN1CCN(C3CCCC3)C(CCO)C1)CO2 (centres undefined) | -13% | -8% | ? | -1% | -11% | -11
CCCCN1CCC(COC(=O)c2cc(Cl)c(N)c3c2OCCO3)CC1 | -25% | 5% | 5% | -36% | 0% | -14
CCc1nn2c(=O)cc(COC(=O)c3ccccc3)nc2s1 | -2% | -15% | nt | nt | nt | nt
CC1(C)c2ccccc2-n2c1cc1oc(=O)cc(O)c1c2=O | 21µM* | ? | -1% | 1% | ? | 13
COc1ccc(S(=O)(=O)N2CCOC2CNC(=O)C(=O)NCCc2ccccc2OC)cc1C (centres undefined) | ? | ? | 17% | 16% | -7% | -15
CN(C)C(CNc1ccc(C(F)(F)F)cc1[N+](=O)[O-])c1ccccc1 (centres undefined) | ? | ? | ? | -1% | 14% | -79*
Cc1ccc(C(=O)Nc2ccccc2C(=O)N2CC3(C)CC2CC(C)(C)C3)cc1 (centres undefined) | ? | -47% | 26µM* | ? | 10% | -30
OC(CNC1Cc2ccccc2C1)COc1ccc(Cl)cc1 (centres undefined) | ? | -23% | 13% | -4% | ? | -7
COc1cc(CNc2ccc(O)cc2)cc(Br)c1OCc1ccccc1F | ? | 16µM* | ? | ? | 12% | -1
SMILES | TDP1 cell noCPT | TDP1 cell CPT | MCF10A rereplic | SW480 rerep | BCR signal inh | IL1B secr inh
COc1ccc(C2c3[nH]c4ccccc4c3CCN2C(=O)c2ccccc2C(C)=O)c(F)c1 (centres undefined) | ? | ? | 1% | -65% | ? | ?
Nc1ccc2cc3[nH]c4cc(N)ccc4c3nc2c1 | 2.3µM* | 2.9µM* | 18µM* | 3.3µM* | nt | -109*
O=c1cc(-c2ccccc2Cl)oc2c(NS(=O)(=O)c3cc(Cl)cc(Cl)c3O)ccc(O)c12 | 12µM* | 9.2µM* | -32% | 20% | ? | 2
Cc1nc2sc3c(NCc4ccco4)ncnc3c2c2c1COC(C)(C)C2 | 23µM* | ? | ? | ? | 9% | ?
COCCCN1C(=O)C(CC(=O)NC(c2ccccc2)c2ccccc2)CC(C(=O)N2CCOCC2)=C1C (centres undefined) | -9% | -5% | nt | nt | nt | 8
COc1ccc(C)cc1Nc1n[n+](C)c(-c2c3ccccc3cc3ccccc23)s1 | -7% | -20% | -9% | 8% | ? | -11
Cc1c(Cl)cccc1NC(=S)N1CCCCCC1 | 18µM* | ? | 10% | -3% | 4% | 1
COc1cc(OC)c(NC2c3ccccc3C(=O)N2c2cc(C)ccn2)cc1Cl (centres undefined) | ? | -8% | 6% | 5% | -4% | -17
COc1ccc(CN2CCN(S(=O)(=O)c3ccccc3)CC2)c(OC)c1 | 15µM* | ? | 5% | -1% | ? | 16
O=C(C1CCC(CNS(=O)(=O)c2cccs2)CC1)N1CCCCC1 (centres undefined) | ? | -14% | -20% | -5% | -1% | 11
Nc1c(Cl)cc(-c2csc(NCCc3nc4cc(Cl)c(Cl)cc4n3CCCO)n2)cc1Cl | ? | ? | 8% | -2% | 14% | -18
CCn1cc(C(=O)NCC2CCCO2)c(=O)c2cc(F)c(N3CCN(C)CC3)cc21 (centres undefined) | -20% | 20% | 5% | -9% | 15% | 18
CN(C)c1ncc2nc(-c3cc(F)cc(F)c3)c(=O)n(CCc3ccccc3)c2n1 | -5% | -27% | nt | nt | nt | nt
COc1ccc(C(=O)COC(=O)C(CCSC)NC(=O)COc2ccccc2)cc1 (centres undefined) | 14% | 4% | 0% | -3% | -7% | 2
CC(C#N)(NC(=O)CN1CCN(S(=O)(=O)c2ccccc2C#N)CC1)C1CC1 (centres undefined) | -27% | -6% | -2% | -2% | 0% | -9
Cc1cccc(NC(=S)N2CCCCCC2)c1C | ? | ? | -27% | -8% | ? | 0
COC(=O)[C@@]1(Cc2ccc(F)cc2)[C@H]2c3cc(C(=O)N4CCCC4)n(Cc4ccc(Cl)c(C(F)(F)F)c4)c3C[C@H]2CN1C(=O)c1ccccc1 | 21µM* | 21µM* | nt | nt | nt | -5

High-throughput results as filed in PubChem.
